Compound activity as filed in PubChem BioAssay.
Most compounds without a hit are left out; they make up all but 2% or so of the library.
ARNT-TACC3 inh: disrupts binding between human ARNT and TACC3 | AlphaScreen His-ARNT PAS-B/GST-TACC3 binding, luminescence; TACC3 fragment carries E629A point mutation | 0.66% of 390,000 active | AID 623870 | Q9Y6A5 | inhibition, % at 9.99 µM;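 active = mean inhibition of replicates at least 50% and at least half of replicates each reaching 50%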;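 also: 0% = complete ARNT plus TACC3 wells and 100% = ARNT alone without TACC3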
sPLA2-III inh: Inhibits HGIII-sPLA2 liposome hydrolysis, primary screen. 0.56% of 370,000 active. inhibition, % at 12.2 µM. QFRET BODIPY PC-A2 liposome hydrolysis, fluorescence;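 active = inhibition above mean plus 3 SD of compounds lying within the high and low control bounds, cut at about 19% in these data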;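 also: 0% = median of test compound wells and 100% = no enzyme DMSO wells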
NadD block: NadD (S. aureus) enzyme inhibition; inhibition, % at 20 µM; purified NadD enzyme, colorimetric absorbance read-out; 0.78% of 360,000 active; in the data active = inhibition above about 26%
Neddyl block: blocks human cullin neddylation; P61081+Q13564; TR-FRET cullin neddylation, biochemical; inhibition, % at 25 µM; 0.58% of 360,000 active; in the data active = inhibition above about 36%
DAGLB inh: blocks human DAGLB lipase activity; Q8NCG7; HEK293T DAGLB membrane lysate, EnzChek fluorogenic substrate; inhibition, % at 5.17 µM; 0.059% of 340,000 active; AID 504411; in the data active = inhibition above about 34%;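 also: 0% = enzyme with vehicle and 100% = wells lacking enzyme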
Target sequence (Q8NCG7 whole entry, looked up): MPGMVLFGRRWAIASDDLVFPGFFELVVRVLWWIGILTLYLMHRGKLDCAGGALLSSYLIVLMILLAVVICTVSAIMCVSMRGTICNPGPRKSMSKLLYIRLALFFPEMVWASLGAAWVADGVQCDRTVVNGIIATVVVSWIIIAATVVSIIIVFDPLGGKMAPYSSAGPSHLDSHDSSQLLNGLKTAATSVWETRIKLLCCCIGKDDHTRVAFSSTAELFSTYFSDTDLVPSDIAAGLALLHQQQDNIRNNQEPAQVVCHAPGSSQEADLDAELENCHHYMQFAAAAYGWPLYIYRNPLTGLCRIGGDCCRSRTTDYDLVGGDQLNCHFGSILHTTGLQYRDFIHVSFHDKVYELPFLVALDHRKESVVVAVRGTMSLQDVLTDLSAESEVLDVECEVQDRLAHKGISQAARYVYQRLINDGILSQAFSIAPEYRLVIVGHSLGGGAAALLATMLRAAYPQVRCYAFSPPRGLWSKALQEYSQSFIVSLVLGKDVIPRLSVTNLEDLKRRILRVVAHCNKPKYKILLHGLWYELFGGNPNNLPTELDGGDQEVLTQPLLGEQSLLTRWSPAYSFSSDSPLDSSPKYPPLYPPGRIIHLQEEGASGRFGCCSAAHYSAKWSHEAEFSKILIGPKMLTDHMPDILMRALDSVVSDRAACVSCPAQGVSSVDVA
Neddyl inh conf: cullin neddylation inhibition, confirmation | shares compounds with Neddyl block | TR-FRET cullin neddylation biochemical assay | calls only at 25 µM | 13% of 1,800 active; in the data active = inhibition above about 40%;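 also: neddylation substrate is the cullin 1 ring ligase complex with SKP2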
An asterisk follows results filed as active; i = inactive; . = not tested or not shown; + = active, no number.

SMILES	ARNT-TACC3 inh	sPLA2-III inh	NadD block	Neddyl block	DAGLB inh	Neddyl inh conf
Cc1noc(C)c1NC(=O)N(C)C[C@@H]1Oc2c(NC(=O)Nc3cccc4ccccc34)cccc2C(=O)N([C@@H](C)CO)C[C@H]1C	0	.	.	.	.	.
COc1ccc(/C=N/NC(=O)c2ccc(O)cc2O)cc1CSc1ccccn1	4	-27	23	43*	1	i
CCOC(=O)c1sc2ncc([N+](=O)[O-])cc2c1N	7	4	-12	-35	0	.
CCN(CC)CCOC(=O)c1cccc2c1-c1ccccc1C2O (configuration not stated)	5	-4	-5	37*	1	i
C[C@H](NC(=O)C[C@@H]1C[C@@H]2c3cc(NC(=O)C4CCOCC4)ccc3O[C@@H]2[C@H](CO)O1)c1ccccc1	-2	.	.	.	.	.
COc1ccc(NS(=O)(=O)c2cccc(C(=O)N/N=C/c3cn(-c4ccccc4)nc3-c3ccccc3)c2)cc1	-5	2	12	33	1	.
C[C@@H]1CN([C@H](C)CO)S(=O)(=O)c2ccc(C#CC3(O)CCCC3)cc2O[C@@H]1CN(C)C(=O)Cc1cccnc1	-4	.	.	.	.	.
O=C(CCN1C(=O)/C(=C/c2ccccc2Cl)SC1=S)NC1C=CS(=O)(=O)C1 (configuration not stated)	-24	-3	37*	-40	8	.
Cc1[nH]c2ccc(C(=O)OCC(=O)Nc3cccc(S(N)(=O)=O)c3)cc2c1C	7	-57	-4	45*	0	i
C[C@H](CO)N1C[C@H](C)[C@@H](CN(C)S(=O)(=O)c2ccc(Cl)cc2)OCCCC[C@H](C)Oc2ccc(NS(C)(=O)=O)cc2C1=O	-4	.	.	.	.	.
CC(=O)NC(=S)NNC(=O)COc1ccc(Br)cc1	-55	-6	8	1	1	.
CC(C)NC(=O)N(C)C[C@@H]1OCCCC[C@@H](C)Oc2ccc(NC(=O)Cc3ccccc3)cc2C(=O)N([C@H](C)CO)C[C@@H]1C	-11	.	.	.	.	.
C[C@H]1CN([C@@H](C)CO)C(=O)Cc2cc(NC(=O)CCCCCC(=O)Nc3ccccc3N)ccc2O[C@H]1CN(C)CC1CCCCC1	25	.	.	.	.	.
Cc1ccc(S(=O)(=O)C(C#N)c2nc3ccccc3nc2N2CC(C)OC(C)C2)cc1C (configuration not stated)	0	-16	13	.	6	.
CCOCCCn1c(C)nc2c(c1=O)c1nc3ccccc3nc1n2CCC1=CCCCC1	-29	3	3	45*	-1	i
Cc1ccccc1CC(=O)Nc1ccc2c(C)cc(=O)oc2c1	-3	-1	1	44*	1	i
CCOC(=O)c1c(C)[nH]c(C(=O)Nc2cc(OCC)c(N3CCOCC3)cc2OCC)c1C	-1	6	-8	45*	1	i
Cc1noc(C)c1S(=O)(=O)Nc1ccc2c(c1)C(=O)N([C@H](C)CO)C[C@H](C)[C@@H](CN(C)CC1CCCCC1)OCCCC[C@H](C)O2	-3	.	.	.	.	.
COc1ccc(OCC(=O)N/N=C/c2cccc3cccnc23)cc1	77*	-16	4	-15	1	.
CC1CC(C)(C)NC(=S)N1CCC(=O)N1c2ccccc2CC1C (configuration not stated)	17	14	4	2	2	.
CCCCn1c(NC(=O)c2ccccc2Cl)c(C#N)c2nc3ccccc3nc21	25	-43	19	.	17	.
CC(=O)NC(c1ccccc1)c1cc([N+](=O)[O-])c2cccnc2c1O (configuration not stated)	42	6	11	-33	12	.
CCCCn1c(=NC(=O)c2ccc3c(c2)OCO3)c(C#N)cc2c(=O)n3cccc(C)c3nc21	-1	-1	23	55*	3	i
CC(C)C(=O)Nc1ccc2c(c1)C(=O)N(C)[C@@H]1CC[C@H](CC(=O)NCc3ccccc3F)O[C@@H]1CO2	4	.	.	.	.	.
COc1ccc2oc(=O)c(-c3nc4ccccc4o3)cc2c1	-2	0	1	49*	0	+
SMILES	ARNT-TACC3 inh	sPLA2-III inh	NadD block	Neddyl block	DAGLB inh	Neddyl inh conf
Cc1cc(=O)oc2c(C)c(OCC(=O)N3CC[C@@]4(O)CCCC[C@H]4C3)ccc12	7	7	2	44*	1	i
C#CCOCCOCCOCCNc1nc(N2CCN(C(=O)CCCCCCCCCCNC(=O)Cn3cc(CCCCCN)nn3)CC2)nc(N2CCN(C(=O)CCCCCCCCCCNC(=O)[C@H]([C@@H](C)CC)n3cc(CCCCN=C(N)N)nn3)CC2)n1	6	.	43*	-8	-4	.
CCN(CC)CCCNc1nc(-c2ccccc2)nc2ccccc12	-3	1	-8	-2	1	.
CCC1CCCN1Cn1cnc2c([nH]c3ccccc32)c1=O (configuration not stated)	-1	0	-4	41*	-2	i
COC1=C(Br)C(=O)c2ncccc2C1=O	47*	-2	6	-62	-16	.
COc1ccc(C=NNC(=O)c2ccccc2OCc2ccc(F)cc2)c(OC)c1	-5	0	8	42*	-2	i
CCOC(=O)c1sc(Nc2nc3c(OC)cccc3s2)nc1C	3	-3	-2	-50	-7	.
COc1cccc(-c2ccc([C@H]3[C@@H](CO)N4CCCCN(Cc5cncnc5)C[C@H]34)cc2)c1	1	.	.	.	.	.
O=C(C[C@@H]1C[C@@H]2c3cc(NS(=O)(=O)c4ccc(F)cc4)ccc3O[C@@H]2[C@H](CO)O1)NCC(F)(F)F	3	.	.	.	.	.
COc1cccc(OC)c1C(=O)NC(=S)NNC(=O)[C@H]1C[C@@H]1c1ccccc1	3	8	4	48*	1	i
Cc1ccc(S(=O)(=O)c2cc3c(=O)n4ccccc4nc3n(C)c2=N)cc1	6	8	-2	58*	-1	i
C[C@H]1CCCCO[C@H](CN(C)Cc2ccc3c(c2)OCO3)[C@@H](C)CN([C@@H](C)CO)C(=O)c2cc(NC(=O)Nc3ccc(C(F)(F)F)cc3)ccc2O1	57*	.	.	.	.	.
CC(C)c1ccc(S(=O)(=O)c2n[nH]n3c2nc(=O)c2ccccc23)cc1	-4	-9	17	50*	12	i
CCOc1cc(/C=C2\CCC/C(=C\c3cc(Cl)c(O)c(OCC)c3)C2=O)cc(Cl)c1O	-6	1	46*	1	6	.
Clc1ccc(C(c2ccccc2Cl)C(Cl)Cl)cc1 (configuration not stated)	48*	8	0	4	-2	.
O=C1C(Cc2ccccc2)Nc2ncnc(N3CCN(c4ccccc4)CC3)c2N1Cc1ccccc1 (configuration not stated)	1	0	15	-3	7	.
CCc1nnc(NC(=O)CSc2nnc(-c3ccccc3O)n2-c2ccc(C)cc2C)s1	1	-9	16	41*	3	i
Oc1ccccc1C=Nc1cccc2ccccc12	-4	9	3	15	1	.
C[C@H](CO)N1C[C@H](C)[C@H](CN(C)S(=O)(=O)c2ccc(Cl)cc2)Oc2c(NC(=O)Nc3cccc4ccccc34)cccc2C1=O	-11	.	.	.	.	.
Cc1ccc(S(=O)(=O)Nc2ccc3c(c2)C(=O)N([C@@H](C)CO)C[C@H](C)[C@H](CN(C)C(=O)CCC(F)(F)F)OCCCC[C@@H](C)O3)cc1	5	.	.	.	.	.
Cc1cc(NC(=O)CC(C)C)c(=O)n(Cc2ccccc2F)c1	+	8	-5	5	0	.
CCCn1cnc2c(c1=O)c1nc3ccccc3nc1n2CCc1ccccc1	-2	-1	5	44*	4	i
CNc1ccc(Br)cc(C(=O)/C=C/c2ccc(OC)cc2)c1=O	12	7	25	7	6	.
COc1cccc2cc(-c3cn4ccc(C)cc4n3)c(=O)oc12	-6	5	2	-9	1	.
